Experimental findings from paper PMC5700166 are described below.

What all share (assay): protein-binding microarray (PBM); PBM: ~300 nM protein, 6 mM HEPES pH 7.8, 80 mM KCl, 0.5 mM EDTA, 0.5 mM EGTA, 6% glycerol, 35 ng/ul poly-dIdC, 1% milk, 1 h, room temperature; Ap Aiptasia and Nv Nematostella (sea anemones) / Co Capsaspora / Aq Amphimedon (sponge) / Dm Drosophila / Hu human; RHD is the Rel homology domain; high values mean tight binding
What all share (conditions): dsDNA, one strand shown

The target in one assay is T1, GST-Ap-NF-kB RHD (Exaiptasia pallida (Aiptasia), UniProt A0A913YAJ5 2-422).
T1 sequence: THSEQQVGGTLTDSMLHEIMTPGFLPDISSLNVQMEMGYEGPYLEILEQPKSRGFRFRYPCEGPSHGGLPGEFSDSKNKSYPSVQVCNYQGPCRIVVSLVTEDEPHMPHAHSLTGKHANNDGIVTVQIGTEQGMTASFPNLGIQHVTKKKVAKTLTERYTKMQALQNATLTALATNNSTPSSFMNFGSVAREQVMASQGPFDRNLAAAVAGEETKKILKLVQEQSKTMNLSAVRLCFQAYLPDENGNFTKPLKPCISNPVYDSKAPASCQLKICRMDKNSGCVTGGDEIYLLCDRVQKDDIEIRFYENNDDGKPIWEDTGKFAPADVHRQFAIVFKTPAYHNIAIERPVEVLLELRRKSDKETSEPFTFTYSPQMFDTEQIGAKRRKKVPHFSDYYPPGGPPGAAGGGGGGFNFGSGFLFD

Assay [1] deals with T2, GST-Nv-NF-kB (Cys allele) (Nematostella vectensis, UniProt E5G601 2-411).
T2 sequence: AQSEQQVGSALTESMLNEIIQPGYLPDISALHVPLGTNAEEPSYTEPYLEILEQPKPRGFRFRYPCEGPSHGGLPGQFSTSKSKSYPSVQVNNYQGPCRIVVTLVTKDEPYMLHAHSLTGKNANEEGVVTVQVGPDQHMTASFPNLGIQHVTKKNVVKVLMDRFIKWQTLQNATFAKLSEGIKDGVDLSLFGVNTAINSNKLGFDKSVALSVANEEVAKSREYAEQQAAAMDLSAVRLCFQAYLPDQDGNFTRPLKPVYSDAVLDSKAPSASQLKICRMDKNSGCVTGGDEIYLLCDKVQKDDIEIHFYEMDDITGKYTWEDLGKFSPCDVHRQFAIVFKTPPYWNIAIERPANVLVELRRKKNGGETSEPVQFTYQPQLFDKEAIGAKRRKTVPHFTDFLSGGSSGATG

The target of a further assay is T3, GST-Co-NF-kB (Capsaspora owczarzaki, UniProt F1ARL5 200-546).
T3 sequence: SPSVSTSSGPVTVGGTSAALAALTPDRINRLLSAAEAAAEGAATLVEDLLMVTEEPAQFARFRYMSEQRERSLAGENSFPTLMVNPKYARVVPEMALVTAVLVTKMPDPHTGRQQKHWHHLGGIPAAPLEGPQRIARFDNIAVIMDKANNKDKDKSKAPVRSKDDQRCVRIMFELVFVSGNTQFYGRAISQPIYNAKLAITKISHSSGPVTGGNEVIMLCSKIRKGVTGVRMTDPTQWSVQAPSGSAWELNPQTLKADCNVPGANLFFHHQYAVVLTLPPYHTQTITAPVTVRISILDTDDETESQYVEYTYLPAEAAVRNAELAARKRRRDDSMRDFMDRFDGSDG

The next assay deals with T4, GST-Dm-Relish (Drosophila melanogaster, UniProt Q94527 99-473).
T4 sequence: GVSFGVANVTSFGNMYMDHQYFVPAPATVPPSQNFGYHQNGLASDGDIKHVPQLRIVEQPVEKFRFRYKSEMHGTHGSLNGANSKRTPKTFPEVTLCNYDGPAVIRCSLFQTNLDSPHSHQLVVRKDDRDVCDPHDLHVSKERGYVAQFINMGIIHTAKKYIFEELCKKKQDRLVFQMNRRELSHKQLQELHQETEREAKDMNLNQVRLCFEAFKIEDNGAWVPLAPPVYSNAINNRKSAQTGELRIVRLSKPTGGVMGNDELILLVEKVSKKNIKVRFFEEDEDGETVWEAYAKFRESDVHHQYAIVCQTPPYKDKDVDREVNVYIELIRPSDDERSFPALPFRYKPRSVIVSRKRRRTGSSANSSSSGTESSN

For a further assay, the target named is T5, GST-Aq-NF-kB (Amphimedon queenslandica, UniProt A9Y5G7 2-389).
T5 sequence: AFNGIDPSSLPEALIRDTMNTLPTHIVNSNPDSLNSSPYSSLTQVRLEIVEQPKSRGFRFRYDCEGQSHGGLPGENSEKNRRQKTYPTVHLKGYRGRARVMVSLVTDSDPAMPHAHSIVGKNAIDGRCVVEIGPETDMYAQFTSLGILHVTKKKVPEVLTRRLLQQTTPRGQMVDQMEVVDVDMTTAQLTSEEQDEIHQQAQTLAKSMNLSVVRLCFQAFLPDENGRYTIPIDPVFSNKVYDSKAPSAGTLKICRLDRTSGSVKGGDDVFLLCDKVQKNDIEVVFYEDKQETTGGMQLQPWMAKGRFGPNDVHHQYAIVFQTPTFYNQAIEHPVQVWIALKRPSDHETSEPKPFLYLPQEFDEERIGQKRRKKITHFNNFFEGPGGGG

“CCGATTAACATCAGGGGGAGAGATGATGTTAATCGGGTCTTGATTCGCTTGACGCTGCTG”: the binding signal with GST-Ap-NF-kB RHD worked out at 3.84 z-score; in assay [1] it was 3.66 z-score; in the assay with GST-Co-NF-kB, 5.69 z-score; with GST-Dm-Relish, 1.45 z-score; in the assay with GST-Aq-NF-kB it was 3.54 z-score.
For “CCGATTAACATCAGGAACACCCCTGATGTTAATCGGGTCTTGATTCGCTTGACGCTGCTG”, the binding signal with GST-Ap-NF-kB RHD was 3.14 z-score; in assay [1], 1.33 z-score; with GST-Co-NF-kB, 1.86 z-score; with GST-Dm-Relish it was 3.5 z-score; with GST-Aq-NF-kB it was 4.23 z-score.
Regarding “CCGATTAACATCAGGACACCCCCTGATGTTAATCGGGTCTTGATTCGCTTGACGCTGCTG”, the binding signal in the assay with GST-Ap-NF-kB RHD came to 6.35 z-score; in assay [1], 5.22 z-score; in the assay with GST-Co-NF-kB it was 2.5 z-score; in the assay with GST-Dm-Relish, 6.86 z-score; with GST-Aq-NF-kB, 7.67 z-score.
As for “CCGATTAACATCAGGGGGTGATATGATGTTAATCGGGTCTTGATTCGCTTGACGCTGCTG”, the binding signal with GST-Ap-NF-kB RHD worked out at 3.88 z-score; in assay [1], 3.66 z-score; with GST-Co-NF-kB, 4.73 z-score; with GST-Dm-Relish, 2.63 z-score; with GST-Aq-NF-kB, 4.56 z-score.
As for “CCGATTAACATCAGGAAATCCCATGATGTTAATCGGGTCTTGATTCGCTTGACGCTGCTG”, the binding signal with GST-Ap-NF-kB RHD was determined as 4.15 z-score; in assay [1], 3.68 z-score; with GST-Co-NF-kB, 1.17 z-score; in the assay with GST-Dm-Relish, 8.1 z-score; with GST-Aq-NF-kB, 5.09 z-score.
Consider “CCGATTAACATCAGGGAAGTCCATGATGTTAATCGGGTCTTGATTCGCTTGACGCTGCTG”, for which the binding signal came to 2.24 z-score in the assay with GST-Ap-NF-kB RHD; 2.51 z-score in assay [1]; 1.08 z-score with GST-Co-NF-kB; 7.44 z-score with GST-Dm-Relish; 4.62 z-score with GST-Aq-NF-kB.
With “CCGATTAACATCAGGGAACTCCATGATGTTAATCGGGTCTTGATTCGCTTGACGCTGCTG”, the binding signal stood at 2.66 z-score in the assay with GST-Ap-NF-kB RHD; 2.2 z-score in assay [1]; 1.5 z-score in the assay with GST-Co-NF-kB; 6.21 z-score with GST-Dm-Relish; 3.71 z-score with GST-Aq-NF-kB.
“CCGATTAACATCACAAAAATCCCTGATGTTAATCGGGTCTTGATTCGCTTGACGCTGCTG”: the binding signal with GST-Ap-NF-kB RHD was 5.86 z-score; in assay [1], 6.11 z-score; in the assay with GST-Co-NF-kB, 2.59 z-score; with GST-Dm-Relish, 8.17 z-score; in the assay with GST-Aq-NF-kB it was 6.23 z-score.
As for “CCGATTAACATCACACACCCCCCTGATGTTAATCGGGTCTTGATTCGCTTGACGCTGCTG”, the binding signal amounted to 4.13 z-score with GST-Ap-NF-kB RHD; 3.15 z-score in assay [1]; 3.85 z-score with GST-Co-NF-kB; 3.82 z-score in the assay with GST-Dm-Relish; 3.48 z-score in the assay with GST-Aq-NF-kB.
Regarding “CCGATTAACATCAAAAAGTTCCCTGATGTTAATCGGGTCTTGATTCGCTTGACGCTGCTG”, the binding signal with GST-Ap-NF-kB RHD amounted to 4.61 z-score; in assay [1], 5.3 z-score; with GST-Co-NF-kB, 4.37 z-score; with GST-Dm-Relish it was 6.54 z-score; with GST-Aq-NF-kB, 5.9 z-score.
Take “CCGATTAACATCAGGGGGTACACTGATGTTAATCGGGTCTTGATTCGCTTGACGCTGCTG”: the binding signal with GST-Ap-NF-kB RHD was determined as 4.19 z-score; in assay [1], 2.66 z-score; with GST-Co-NF-kB, 4.33 z-score; in the assay with GST-Dm-Relish, 3.21 z-score; with GST-Aq-NF-kB, 3.31 z-score.
For the sequence “CCGATTAACATCAGGGAATTAAATGATGTTAATCGGGTCTTGATTCGCTTGACGCTGCTG”, the binding signal stood at 2.06 z-score in the assay with GST-Ap-NF-kB RHD; 4.46 z-score in assay [1]; 3.84 z-score with GST-Co-NF-kB; 2.47 z-score in the assay with GST-Dm-Relish; 4.32 z-score in the assay with GST-Aq-NF-kB.
As to “CCGATTAACATCAAGGGAGTACCTGATGTTAATCGGGTCTTGATTCGCTTGACGCTGCTG”, the binding signal with GST-Ap-NF-kB RHD was 4.45 z-score; in assay [1] it was 2.9 z-score; in the assay with GST-Co-NF-kB it was 1.52 z-score; with GST-Dm-Relish, 3.08 z-score; in the assay with GST-Aq-NF-kB, 2.71 z-score.
